The record followed here is PubChem BioAssay (NCI).

Compounds without any hit were thinned out: in the full panel of roughly 83,000, 20% have a hit.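 Growth was measured after 48 h exposure to one concentration of compound in 96-well plates. Values under 10 count as active.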 Unmarked numbers belong to inactive results. The source made the active and inactive calls.

The test system of this test is HL-60(TB) leukemia. In words: NCI-60 one-dose screen, 48 h (100 = growth as untreated, 0 = no growth, -100 = all killed). As to conditions: 10 µM unless noted.
As for `O=C(O)c1c(=O)cccc2ssc12`, the growth was -9.53% (active). As for `O=C1CCNC1`, the growth was 103%.

As to `Cc1nc2ccccc2n1C(=O)C[C@@H]1NC(=S)NC1=O`, the growth was 101%.

On to `O=c1cc2oc3cc(O)c(O)cc3c(-c3ccccc3O)c-2cc1O`, for which the growth is 103%. With `CC(C)c1ccc(C(=O)Nc2nc3ccc(O)c(CN(C)C)c3s2)cc1`, the growth is 76.8%. As to `Nc1nc(-c2ccnc(Cl)c2)nn1-c1nc2ccccc2s1`, the growth is 107%. Consider `O=C(c1ccc(Nc2nccc(NCCCCNc3ccnc4cc(Cl)ccc34)n2)cc1)N1CCCCC1`, for which the growth is -22.3% (active).

Turning to `CC1CCC2(C(=O)O)CCC3(C)C(=CCC4C5(C)CC(O)C(O)C(C)(CO)C5C(O)CC43C)C2C1C` (stereo not given), the growth is 118%.

`CC(C)COC(=O)NC(C)(C)C`: the growth is 85.2%.

In the case of `CCCN=C1NC(=O)/C(=C/c2nc(-c3ccc(OC)cc3)n3ccccc23)S1`, the growth was 79.8%. For `COC(=O)[C@H](Cc1cn(C)cn1)NC(=O)[C@H](C)NC(=O)Nc1cc(C(F)(F)F)cc(C(F)(F)F)c1`, the growth was -70.4% [100 µM] (active). For the molecule `CC1CC(C)(C)OB(OC(C)CC(C)(C)OB2OC(C)CC(C)(C)O2)O1` (stereo not given), the growth was 103%. For the molecule `COc1cccc(-c2nn(-c3ccccc3)cc2-c2ccnc(NCCCNS(=O)(=O)c3cccc(F)c3)c2)c1`, the growth was 9.51% (active). Regarding `O=C(CCCCNC(=O)c1nc(-c2ccccc2)n(-c2ccccc2)n1)NO`, the growth was 97%. In the case of `CC(c1ccccc1)N(C)C` (stereo not given), the growth is 88.5%.

With `Cc1ccc(C(=O)Nc2ccccc2N)cc1`, the growth is -19.5% (active).

Take `O=C(CN1CCN(c2cc3c(cc2F)c(=O)c(C(=O)N/N=C/c2ccccc2)cn3C2CC2)CC1)N/N=C\c1ccccc1`: the growth is 51.1%. For `O=C(/C=C/c1cccnc1)NCCCCC1CCCN(C(=O)c2ccccc2)C1` (stereo not given) the value was 63.6%.

In the case of `CCc1cc(C)cc(O)c1`, the growth was 105%. On to `C=C1C(=O)O[C@H]2[C@H]1CC/C(COC(=O)c1cc3cc(OC)ccc3[nH]1)=C\CC[C@@]1(C)O[C@@H]21`, for which the growth is -34.5% (active).

For the molecule `Cc1ccc(-c2cc(-c3ccccc3)n(-c3ccccc3)n2)cc1`, the growth is 98.5%. As for `O=C1C(N2CCOCC2)=C(I)C(=O)c2ncccc21`, the growth was 80.9%. Consider `Cc1cc(Cl)nc(N(CCCNc2ccnc3cc(Cl)ccc23)Cc2ccccn2)n1`, for which the growth was 12%. As for `COc1ccc(S(=O)(=O)Nc2cc(/C=C\c3cc(OC)c(OC)c(OC)c3)ccc2OC)cc1`, the growth is -31.6% (active). Regarding `c1cncc(-c2nc3ccccc3[nH]2)c1`, the growth was 94.8%. As to `COc1ccc2c(c1)OC13Oc4cc(OC)ccc4C=C1CCCC3=C2`, the growth is 7.56% (active). Take `CC(=O)c1c[nH]c2ccccc12`: the growth was 114%. For `COc1ccc2[nH]c(C(=O)N3CCN(C(=O)OCc4ccc5c(Br)cc(Br)c(O)c5n4)CC3)cc2c1`, the growth is -42.1% (active). On to `COc1cc(OCc2cccc(-c3ccc4c(c3)OCCO4)c2C)cc(OC)c1C=O`, for which the growth is 64%. `CCCCCCCCNc1cc2c3c(c1)CCCN3CCC2`: the growth is -3.66% (active). On to `O=C(O)/C=C/c1cn(-c2ccccc2)nc1-c1ccc(F)cc1`, for which the growth is 103%. As to `OC1CCCN(Cc2ccccc2)C1` (stereo not given), the growth was 114%. For `CN(C)c1ccc2[nH]c3c(C(N)=O)cc(=O)c(=O)c=3oc2c1` the value was -2.19% (active); for `COc1cc(-c2cc(/C=C/C(=O)c3ccc(F)c(F)c3)[nH]n2)cc(OC)c1OC`, 82.6%; for `CCC1S/C(=N\N=C(/C)c2cc3ccccc3o2)N(c2ccccc2)C1=O` (stereo not given), -93.7% (active).

As to `Cc1cc(Cl)ccc1OC(C)C(=O)Nc1nnc(C2CC2)s1` (stereo not given), the growth is 108%. Turning to `COc1ccc(C(=O)/C=C/c2ccccn2)c(O)c1`, the growth is 23.4%. `O=C1NC(SCc2ccc(F)cc2)=N/C1=C/c1cccc(OCc2ccc(Cl)cc2)c1`: the growth was 61.5%. As for `CC1(C)CC[C@]2(C(=O)OC(=O)[C@]34CCC(C)(C)C[C@@H]3C3=CC[C@@H]5[C@@]6(C)CCC(=O)C(C)(C)[C@@H]6CC[C@@]5(C)[C@]3(C)CC4)CC[C@]3(C)C(=CC[C@@H]4[C@@]5(C)CCC(=O)C(C)(C)[C@@H]5CC[C@]43C)[C@H]2C1`, the figure is 6.37% [100 µM] (active). With `COc1ccc(Nc2cc(C)nc(NCCCNc3ccnc4cc(Cl)ccc34)n2)cc1`, the growth was -75.7% (active).
